Results on 1 sequence are retold here after publication PMC7862700, “An all-to-all approach to the identification of sequence-specific readers for epigenetic DNA modifications on cytosine”.

Test in all cases: DAPPL (digital affinity profiling via proximity ligation, sequencing); 10 mM Tris-HCl pH 7.5, 50 mM NaCl, 1 mM DTT, 4% glycerol, room temperature, 30 min; GST-TFs on glutathione beads, 16-mer random dsDNA library, 0.1% formaldehyde crosslink after washing; high values mean tight binding
Common to all, as to conditions: protein: recombinant; tags: N-terminal GST; dsDNA, one strand shown

The target in one assay is T1, ELK1 (Homo sapiens, UniProt P19419 1-428).
T1 sequence: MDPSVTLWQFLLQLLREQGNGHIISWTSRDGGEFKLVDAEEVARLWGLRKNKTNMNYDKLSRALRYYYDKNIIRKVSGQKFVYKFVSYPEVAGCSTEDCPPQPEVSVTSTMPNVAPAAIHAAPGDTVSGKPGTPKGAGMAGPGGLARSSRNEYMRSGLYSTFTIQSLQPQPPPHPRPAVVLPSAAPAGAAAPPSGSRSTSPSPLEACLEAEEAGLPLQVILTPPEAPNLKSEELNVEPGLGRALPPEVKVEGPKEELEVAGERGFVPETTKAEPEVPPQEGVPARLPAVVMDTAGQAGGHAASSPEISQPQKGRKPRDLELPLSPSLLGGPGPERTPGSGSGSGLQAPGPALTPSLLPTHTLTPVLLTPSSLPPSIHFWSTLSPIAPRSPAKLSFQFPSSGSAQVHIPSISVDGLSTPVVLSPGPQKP
Summed up: (§1)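 Binding signal is each hexamer's read frequency for a factor divided by its frequency in the tag-only sample. The factors were GST-fused human transcription factors from yeast, captured on glutathione beads, DNA-barcoded and pooled with that sample. Pools were incubated with 200 nmole of a random double-stranded 16-mer DNA library in Tris/NaCl/DTT/glycerol buffer at room temperature for 30 min, then washed, crosslinked with 0.1% formaldehyde, proximity-ligated with BsaI/T4 ligase (1 h, 37 °C), PCR-amplified and sequenced on an Illumina NextSeq500.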

Another assay addresses T2, ERG (Homo sapiens, UniProt P11308 1-479).
T2 sequence: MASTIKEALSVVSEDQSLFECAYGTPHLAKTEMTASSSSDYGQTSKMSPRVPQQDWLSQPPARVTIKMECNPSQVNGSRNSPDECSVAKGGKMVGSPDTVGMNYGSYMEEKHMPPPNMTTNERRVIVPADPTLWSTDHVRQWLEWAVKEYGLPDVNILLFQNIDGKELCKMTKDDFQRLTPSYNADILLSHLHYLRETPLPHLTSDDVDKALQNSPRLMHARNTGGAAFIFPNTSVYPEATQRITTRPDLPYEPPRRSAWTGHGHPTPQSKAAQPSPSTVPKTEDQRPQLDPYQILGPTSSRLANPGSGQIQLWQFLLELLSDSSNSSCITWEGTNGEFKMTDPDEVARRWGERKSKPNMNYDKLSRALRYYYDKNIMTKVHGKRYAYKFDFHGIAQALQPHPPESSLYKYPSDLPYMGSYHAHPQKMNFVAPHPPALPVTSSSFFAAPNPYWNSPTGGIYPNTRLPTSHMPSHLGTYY
Summed up: as §1

In another assay the target is ELF1 (Homo sapiens, UniProt P32519 1-619). The procedure, abridged:
as §1

In the next assay the target is T3, EHF (Homo sapiens, UniProt Q9NZC4 1-300).
T3 sequence: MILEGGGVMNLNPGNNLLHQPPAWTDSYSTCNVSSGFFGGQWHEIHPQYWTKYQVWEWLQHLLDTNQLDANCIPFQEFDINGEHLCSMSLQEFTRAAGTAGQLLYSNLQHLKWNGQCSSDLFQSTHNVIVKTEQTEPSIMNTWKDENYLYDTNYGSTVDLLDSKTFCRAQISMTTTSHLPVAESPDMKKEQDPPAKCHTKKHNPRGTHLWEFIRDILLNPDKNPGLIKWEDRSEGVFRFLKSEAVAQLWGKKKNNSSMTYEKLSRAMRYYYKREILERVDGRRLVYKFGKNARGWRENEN
The procedure, abridged: as §1

Another assay concerns the target SPI1 (Homo sapiens, UniProt P17947 1-270). Summed up:
as §1

The target of another assay is SPIB (Homo sapiens, UniProt Q01892 1-262). Summed up:
as §1

A further assay deals with T4, FEV (Homo sapiens, UniProt Q99581 1-238).
T4 sequence: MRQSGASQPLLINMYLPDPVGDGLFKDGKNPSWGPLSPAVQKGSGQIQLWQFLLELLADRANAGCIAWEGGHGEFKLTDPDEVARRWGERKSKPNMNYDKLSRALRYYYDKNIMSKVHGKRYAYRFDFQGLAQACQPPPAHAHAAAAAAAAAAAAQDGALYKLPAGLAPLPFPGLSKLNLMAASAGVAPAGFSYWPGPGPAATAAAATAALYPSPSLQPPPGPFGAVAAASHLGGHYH
Summed up: as §1

A further assay addresses ETV5 (Homo sapiens, UniProt P41161 1-510). Summed up:
as §1

Another assay addresses T5, ELK4 (Homo sapiens, UniProt P28324-2 1-405).
T5 sequence: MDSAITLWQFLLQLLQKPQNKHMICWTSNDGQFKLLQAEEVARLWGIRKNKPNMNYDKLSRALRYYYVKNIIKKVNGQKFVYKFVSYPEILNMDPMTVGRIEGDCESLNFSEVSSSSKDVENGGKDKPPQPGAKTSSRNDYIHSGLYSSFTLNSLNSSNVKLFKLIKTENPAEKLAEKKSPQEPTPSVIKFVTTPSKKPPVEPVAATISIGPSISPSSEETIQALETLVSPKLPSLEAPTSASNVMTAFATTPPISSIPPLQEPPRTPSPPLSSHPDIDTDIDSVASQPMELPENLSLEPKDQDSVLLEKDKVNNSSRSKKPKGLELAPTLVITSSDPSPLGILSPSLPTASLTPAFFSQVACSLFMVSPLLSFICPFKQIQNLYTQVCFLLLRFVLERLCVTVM
The procedure, abridged: as §1

The target in the next assay is T6, ETV2 (Homo sapiens, UniProt O00321 1-342).
T6 sequence: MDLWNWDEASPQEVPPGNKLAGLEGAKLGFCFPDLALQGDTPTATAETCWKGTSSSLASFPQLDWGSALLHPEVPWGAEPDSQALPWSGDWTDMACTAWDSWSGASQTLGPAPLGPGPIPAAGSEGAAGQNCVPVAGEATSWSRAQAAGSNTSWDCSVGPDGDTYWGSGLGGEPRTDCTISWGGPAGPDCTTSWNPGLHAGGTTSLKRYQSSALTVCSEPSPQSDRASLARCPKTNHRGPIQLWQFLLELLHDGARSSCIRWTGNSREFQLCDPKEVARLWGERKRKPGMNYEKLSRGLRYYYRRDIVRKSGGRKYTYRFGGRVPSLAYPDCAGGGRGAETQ
Summed up: as §1

A further assay deals with ETV1 (Homo sapiens, UniProt P50549 1-477). The procedure, abridged: as §1
ETV1, sequence (P50549 whole entry): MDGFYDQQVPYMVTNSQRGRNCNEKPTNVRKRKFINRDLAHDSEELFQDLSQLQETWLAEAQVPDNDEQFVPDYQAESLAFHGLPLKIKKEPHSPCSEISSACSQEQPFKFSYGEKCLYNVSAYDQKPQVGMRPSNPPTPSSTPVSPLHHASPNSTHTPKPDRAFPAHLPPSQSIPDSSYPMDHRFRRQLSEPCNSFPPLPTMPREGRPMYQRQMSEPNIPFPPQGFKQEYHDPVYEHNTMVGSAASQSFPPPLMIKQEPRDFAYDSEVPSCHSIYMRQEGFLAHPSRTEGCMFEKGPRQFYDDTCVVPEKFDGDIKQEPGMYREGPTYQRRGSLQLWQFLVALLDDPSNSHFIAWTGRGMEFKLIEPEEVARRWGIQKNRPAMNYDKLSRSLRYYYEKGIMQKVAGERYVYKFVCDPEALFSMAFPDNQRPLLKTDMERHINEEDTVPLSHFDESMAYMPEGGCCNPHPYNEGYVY
The target in another assay is T7, ERF (Homo sapiens, UniProt P50548 1-548).
T7 sequence: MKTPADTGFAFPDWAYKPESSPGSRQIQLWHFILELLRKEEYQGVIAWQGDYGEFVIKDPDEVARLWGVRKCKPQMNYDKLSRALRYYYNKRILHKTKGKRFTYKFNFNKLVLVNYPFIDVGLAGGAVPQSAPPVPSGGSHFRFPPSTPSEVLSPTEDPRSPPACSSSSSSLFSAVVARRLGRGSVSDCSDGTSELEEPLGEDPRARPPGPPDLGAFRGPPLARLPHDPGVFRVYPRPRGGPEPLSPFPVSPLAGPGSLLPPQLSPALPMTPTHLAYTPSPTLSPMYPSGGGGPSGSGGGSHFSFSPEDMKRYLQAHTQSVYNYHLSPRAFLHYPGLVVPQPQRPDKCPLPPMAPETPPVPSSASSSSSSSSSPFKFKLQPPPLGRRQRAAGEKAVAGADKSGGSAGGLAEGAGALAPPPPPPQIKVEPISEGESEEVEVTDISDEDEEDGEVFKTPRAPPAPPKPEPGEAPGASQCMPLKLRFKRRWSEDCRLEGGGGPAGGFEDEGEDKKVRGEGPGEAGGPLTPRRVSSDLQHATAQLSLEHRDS
The procedure, abridged: as §1

For the next assay, the target named is T8, ETV3L (Homo sapiens, UniProt Q6ZN32 1-361).
T8 sequence: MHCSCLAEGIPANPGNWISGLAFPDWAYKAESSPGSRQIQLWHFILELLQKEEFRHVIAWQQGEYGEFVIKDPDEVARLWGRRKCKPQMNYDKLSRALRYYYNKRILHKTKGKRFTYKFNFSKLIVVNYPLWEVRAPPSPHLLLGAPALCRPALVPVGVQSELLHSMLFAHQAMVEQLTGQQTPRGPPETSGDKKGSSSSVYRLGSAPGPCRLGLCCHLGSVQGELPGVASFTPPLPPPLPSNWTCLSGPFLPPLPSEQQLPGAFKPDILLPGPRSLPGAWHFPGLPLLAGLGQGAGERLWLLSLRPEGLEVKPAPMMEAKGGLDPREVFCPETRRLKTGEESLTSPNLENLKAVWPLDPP
Summed up: as §1

For the next assay, the target named is T9, ETS2 (Homo sapiens, UniProt P15036 1-469).
T9 sequence: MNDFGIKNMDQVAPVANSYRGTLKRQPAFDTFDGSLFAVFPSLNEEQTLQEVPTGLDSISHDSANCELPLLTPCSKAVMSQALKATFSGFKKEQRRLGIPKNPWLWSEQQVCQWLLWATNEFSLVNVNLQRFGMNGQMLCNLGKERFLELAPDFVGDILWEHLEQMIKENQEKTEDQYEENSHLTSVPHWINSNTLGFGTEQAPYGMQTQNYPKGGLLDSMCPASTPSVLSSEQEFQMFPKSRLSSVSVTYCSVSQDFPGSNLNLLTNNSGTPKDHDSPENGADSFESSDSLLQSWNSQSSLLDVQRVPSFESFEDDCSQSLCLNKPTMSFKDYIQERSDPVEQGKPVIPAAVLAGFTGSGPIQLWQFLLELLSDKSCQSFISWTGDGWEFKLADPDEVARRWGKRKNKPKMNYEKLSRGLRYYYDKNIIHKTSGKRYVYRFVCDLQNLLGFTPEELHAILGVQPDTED
The procedure, abridged: as §1

In a further assay the target is T10, ETV3 (Homo sapiens, UniProt P41162-2 1-143).
T10 sequence: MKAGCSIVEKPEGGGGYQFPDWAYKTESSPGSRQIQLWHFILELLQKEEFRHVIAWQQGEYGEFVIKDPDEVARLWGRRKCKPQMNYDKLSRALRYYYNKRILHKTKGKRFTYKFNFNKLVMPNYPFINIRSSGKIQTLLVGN
The procedure, abridged:
as §1

Another assay has as its target ETV6 (Homo sapiens, UniProt P41212 1-452). Summed up: as §1

ETV5, sequence (P41161 whole entry): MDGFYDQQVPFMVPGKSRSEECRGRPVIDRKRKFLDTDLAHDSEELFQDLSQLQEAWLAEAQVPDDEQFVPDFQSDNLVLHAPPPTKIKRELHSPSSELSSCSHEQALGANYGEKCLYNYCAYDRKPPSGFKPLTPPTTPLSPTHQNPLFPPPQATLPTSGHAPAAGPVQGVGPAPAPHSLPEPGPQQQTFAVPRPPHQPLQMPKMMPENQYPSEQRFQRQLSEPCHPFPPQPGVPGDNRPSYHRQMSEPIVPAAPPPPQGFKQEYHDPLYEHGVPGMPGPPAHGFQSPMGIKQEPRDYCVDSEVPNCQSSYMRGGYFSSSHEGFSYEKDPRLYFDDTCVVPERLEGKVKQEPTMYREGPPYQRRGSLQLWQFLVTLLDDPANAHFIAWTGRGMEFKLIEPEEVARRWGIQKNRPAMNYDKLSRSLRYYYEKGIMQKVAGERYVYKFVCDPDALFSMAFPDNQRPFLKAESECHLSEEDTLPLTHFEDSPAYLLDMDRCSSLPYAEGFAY
SPIB, sequence (Q01892 whole entry): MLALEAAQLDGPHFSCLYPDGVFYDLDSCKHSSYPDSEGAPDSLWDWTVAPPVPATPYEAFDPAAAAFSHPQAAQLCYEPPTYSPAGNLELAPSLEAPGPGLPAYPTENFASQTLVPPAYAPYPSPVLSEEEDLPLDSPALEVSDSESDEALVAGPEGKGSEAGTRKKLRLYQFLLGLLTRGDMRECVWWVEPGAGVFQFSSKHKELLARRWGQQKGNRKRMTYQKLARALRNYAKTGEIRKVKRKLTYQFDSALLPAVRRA
ELF1, sequence (P32519 whole entry): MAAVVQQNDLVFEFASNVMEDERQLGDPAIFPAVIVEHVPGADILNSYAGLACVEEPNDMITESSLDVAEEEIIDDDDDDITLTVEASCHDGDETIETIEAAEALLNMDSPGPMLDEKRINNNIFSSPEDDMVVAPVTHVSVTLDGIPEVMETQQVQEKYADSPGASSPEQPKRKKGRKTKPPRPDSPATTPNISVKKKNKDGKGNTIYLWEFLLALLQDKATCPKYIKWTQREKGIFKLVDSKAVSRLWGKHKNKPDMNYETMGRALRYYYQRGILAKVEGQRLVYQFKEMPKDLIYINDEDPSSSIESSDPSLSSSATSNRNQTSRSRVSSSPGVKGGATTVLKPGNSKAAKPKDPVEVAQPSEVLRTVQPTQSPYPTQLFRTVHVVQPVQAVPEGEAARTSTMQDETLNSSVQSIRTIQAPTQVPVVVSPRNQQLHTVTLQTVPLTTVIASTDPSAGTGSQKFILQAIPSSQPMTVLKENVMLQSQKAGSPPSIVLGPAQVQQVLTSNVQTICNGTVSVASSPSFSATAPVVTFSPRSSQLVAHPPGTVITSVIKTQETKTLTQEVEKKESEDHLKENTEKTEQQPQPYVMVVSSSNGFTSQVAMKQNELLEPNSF
ETV6, sequence (P41212 whole entry): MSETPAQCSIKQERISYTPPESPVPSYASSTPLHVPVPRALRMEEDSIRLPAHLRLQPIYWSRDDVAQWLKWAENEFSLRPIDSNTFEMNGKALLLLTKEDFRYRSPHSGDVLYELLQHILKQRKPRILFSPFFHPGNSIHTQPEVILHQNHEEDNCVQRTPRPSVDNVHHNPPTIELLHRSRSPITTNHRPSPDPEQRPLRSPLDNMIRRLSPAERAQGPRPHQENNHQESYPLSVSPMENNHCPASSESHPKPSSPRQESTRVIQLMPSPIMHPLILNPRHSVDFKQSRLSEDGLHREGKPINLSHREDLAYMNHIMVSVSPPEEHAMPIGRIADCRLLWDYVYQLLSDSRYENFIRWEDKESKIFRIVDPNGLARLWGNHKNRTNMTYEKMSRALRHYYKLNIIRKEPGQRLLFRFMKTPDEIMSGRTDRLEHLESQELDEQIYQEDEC

With CGACTG, the binding signal is 1.13 fold enrichment (6-mer frequency, TF over GST control) with ELK1; 1.05 fold enrichment (6-mer frequency, TF over GST control) with ERG; 1.08 fold enrichment (6-mer frequency, TF over GST control) with ELF1; 1.02 fold enrichment (6-mer frequency, TF over GST control) with EHF; 1.04 fold enrichment (6-mer frequency, TF over GST control) with SPI1; 1.05 fold enrichment (6-mer frequency, TF over GST control) in the assay with SPIB. In addition, the binding signal with FEV is 1.1 fold enrichment (6-mer frequency, TF over GST control); with ETV5, 1.06 fold enrichment (6-mer frequency, TF over GST control); with ELK4, 1.22 fold enrichment (6-mer frequency, TF over GST control); with ETV2, 1.19 fold enrichment (6-mer frequency, TF over GST control); with ETV1 it was 1.13 fold enrichment (6-mer frequency, TF over GST control); with ERF, 1.17 fold enrichment (6-mer frequency, TF over GST control). Besides, the binding signal with ETV3L was 1.07 fold enrichment (6-mer frequency, TF over GST control); in the assay with ETS2, 1.08 fold enrichment (6-mer frequency, TF over GST control); in the assay with ETV3, 1.05 fold enrichment (6-mer frequency, TF over GST control); with ETV6, 1.02 fold enrichment (6-mer frequency, TF over GST control).
